About 83,000 compounds went through this panel and 20% of them were active in at least one assay; those are over-represented in the sample as a whole.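 Cells were grown in 96-well plates and exposed to the test compound at a single concentration for 48 hours; results are reported as percent growth, with values below 10 considered active.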 Values without a mark were called inactive. Activity calls are given as the source filed them.
What was measured:
Assay in all cases: NCI-60 one-dose screen, 48 h (100 = growth as untreated, 0 = no growth, -100 = all killed)
Details in all cases: 10 µM unless noted
NCI-H23 lung = tested on: NCI-H23 lung
NCI-H226 lung = tested on: NCI-H226 lung
NCI-H322M lung = tested on: NCI-H322M lung
HOP-62 NSCLC = tested on: HOP-62 NSCLC
NCI-H460 lung = tested on: NCI-H460 lung
HOP-92 NSCLC = tested on: HOP-92 NSCLC
NCI-H522 lung = tested on: NCI-H522 lung
A549/ATCC NSCLC = tested on: A549/ATCC NSCLC
786-0 renal = tested on: 786-0 renal
COLO 205 colon = tested on: COLO 205 colon
DU-145 prostate = tested on: DU-145 prostate
K-562 leukemia = tested on: K-562 leukemia
MALME-3M melanoma = tested on: MALME-3M melanoma
MDA-MB-231 breast = tested on: MDA-MB-231 breast
RXF 393 renal = tested on: RXF 393 renal
SF-268 CNS = tested on: SF-268 CNS
SF-295 CNS = tested on: SF-295 CNS
SF-539 CNS = tested on: SF-539 CNS
UACC-257 melanoma = tested on: UACC-257 melanoma
M14 melanoma = tested on: M14 melanoma

Row | Structure (SMILES) | growth (NCI-H23 lung) | growth (NCI-H226 lung) | growth (NCI-H322M lung) | growth (HOP-62 NSCLC) | growth (NCI-H460 lung) | growth (HOP-92 NSCLC) | growth (NCI-H522 lung) | growth (A549/ATCC NSCLC) | growth (786-0 renal) | growth (COLO 205 colon) | growth (DU-145 prostate) | growth (K-562 leukemia) | growth (MALME-3M melanoma) | growth (MDA-MB-231 breast) | growth (RXF 393 renal) | growth (SF-268 CNS) | growth (SF-295 CNS) | growth (SF-539 CNS) | growth (UACC-257 melanoma) | growth (M14 melanoma)
1 | N#CC1=C(N)Oc2c(sc3c(Br)cccc23)C1c1ccc(F)cc1 (stereo not given) | 31.1% | 36.6% | 41.3% | 26.3% | 9.57% (active) | 41% | -6.79% (active) | 24.1% | 12.2% | -35.7% (active) | 24.1% | 9.02% (active) | 49.4% | 16.9% | -2.88% (active) | 25.5% | 5.32% (active) | -27.1% (active) | 74.1% | 9.58% (active)
2 | CN(C)CCCC1(c2ccc(F)cc2)OCc2cc(-c3cncc4ccccc34)ccc21 (stereo not given) | 77.6% | 77.2% | 51.5% | 65% | 10.6% | 49.5% | 42.9% | 46.9% | 46.8% | 16.3% | 48.5% | 1.06% (active) | -85% (active) | 38.3% | 20.1% | 49.5% | 17.8% | 54.9% | -64.5% (active) | -56% (active)
3 | O=C(O)[C@@H]1c2ccccc2-c2ccccc2[C@H]1C(=O)O | 91.4% | 97.8% | 99.2% | 90.8% | 109% | 61.5% | 91% | 102% | 88.8% | 106% | 115% | 98% | 96.8% | 105% | 102% | 105% | 98.8% | 98.4% | 80.6% | 92.5%
4 | O=C(Nc1nc2ccc(F)cc2s1)c1cccnc1Nc1ccc(Cl)cc1 | 9.97% (active) | 44.1% | 30.9% | 75.6% | 9.26% (active) | 0.414% (active) | 21.1% | 31% | 56.2% | 49.8% | 44.3% | 5.7% (active) | 3.74% (active) | 50.7% | 59.8% | 37.2% | 17.4% | 50.3% | 43% | 53.8%
5 | CCc1nc2c(=O)[nH]cnc2o1 | 107% | 96.4% | 97.8% | 100% | 105% | 72.2% | 108% | 99.7% | 110% | 110% | 112% | 104% | 83.1% | 117% | 102% | 103% | 110% | 94.8% | 107% | 103%
6 | CCNC(=O)c1[nH]cc(-c2ccccc2)c1-c1cc(OC)c2c(c1OC)OCO2 | 93.8% | 86.9% | 93.7% | 91.8% | 108% | 83.9% | 93.4% | 96% | 101% | 111% | 112% | 94% | 110% | 97.2% | 102% | 97.6% | 100% | 102% | 102% | 95.8%
7 | COc1cc(-c2nc(SCCC(C)C)nc(Nc3ccccc3Cl)c2C#N)cc(OC)c1OC | 101% | 102% | 100% | 110% | 97.7% | 91% | 84.5% | 92.1% | 92.4% | 109% | 97.7% | 95.1% | 105% | 81.5% | 117% | 85.7% | 100% | 95.6% | 127% | 96.6%
8 | O=S(=O)(Nc1ccccc1)c1ccc(C2CC3(Cl)C(Cl)=C(Cl)C2(Cl)C3(Cl)Cl)cc1 (stereo not given) | 22.1% | 74.3% | 61.5% | 51.4% | 21.1% | -10.3% (active) | 29.9% | 30.2% | 32.4% | 29.2% | 66.4% | 27% | 35.1% | 59.3% | 32.9% | 57.2% | 8.38% (active) | 72.9% | 36.8% | 52.6%
9 | CC1(C)CCC(S(=O)(=O)c2ccc3c(c2)/C(=N\O)c2cc(S(=O)(=O)N4CCC(O)(c5cccc(C(F)(F)F)c5)CC4)ccc2-3)CC1 | -48.7% (active) | -55.9% (active) | -38.5% (active) | -92.1% (active) | -84.5% (active) | -36% (active) | -81.4% (active) | -83.9% (active) | -87.3% (active) | -90% (active) | -83.8% (active) | -70.2% (active) | -79% (active) | -68.7% (active) | -85.4% (active) | -71.2% (active) | -64.8% (active) | -82.1% (active) | -69.9% (active) | -74.8% (active)
10 | COc1ccc(CC(C#N)c2cc3ccccc3[nH]2)cc1 (stereo not given) | 87.1% | 90.6% | 92.9% | 89% | 97.2% | 49.7% | 84.3% | 86.3% | 94.7% | 99.8% | 101% | 80.5% | 89.3% | 82.3% | 94.1% | 90.7% | 94.1% | 97.5% | 94.3% | 84.2%
11 | Cn1cc(-c2csc(-c3ccc(Cl)cc3)n2)c2cccnc21 | -49.3% [100 µM] (active) | -14.3% [100 µM] (active) | -8.35% [100 µM] (active) | -53.7% [100 µM] (active) | -16.4% [100 µM] (active) | -69.2% [100 µM] (active) | 9.55% [100 µM] (active) | 9.96% [100 µM] (active) | -61.4% [100 µM] (active) | -65.8% [100 µM] (active) | -70.5% [100 µM] (active) | 3.35% [100 µM] (active) | -9.47% [100 µM] (active) | -46.5% [100 µM] (active) | -7.46% [100 µM] (active) | -33.6% [100 µM] (active) | -20.3% [100 µM] (active) | -63.8% [100 µM] (active) | -35.6% [100 µM] (active) | -62.3% [100 µM] (active)
12 | COC1C[C@H](O[C@@H]2C[C@H](O[C@@H]3C[C@H](O[C@@H]4C(=O)c5c(cc6cc(O[C@H]7C[C@@H](O[C@H]8C[C@@H](O)[C@H](O)C(C)O8)[C@H](O)C(C)O7)c(C)c(O)c6c5O)C[C@H]4C(OC)C(=O)[C@@H](O)[C@@H](C)O)OC(C)[C@H]3O)OC(C)[C@@H]2O)OC(C)[C@@H]1O (stereo not given in full) | -1.75% (active) | 3.22% (active) | 6.22% (active) | -7.62% (active) | 6.26% (active) | -12.1% (active) | -33.1% (active) | 1.74% (active) | -5.74% (active) | -78.3% (active) | 14% | 4.88% (active) | -59.4% (active) | -7.44% (active) | -50.9% (active) | 18.3% | 7.37% (active) | -8.29% (active) | -37.3% (active) | -22.7% (active)
13 | CC(C)CCNC(=O)Cn1cccc(NC(=O)OCc2ccccc2)c1=O | 88% | 87.4% | 112% | 93.8% | 102% | 91.5% | 88.2% | 95.6% | 111% | 108% | 109% | 114% | 104% | 107% | 106% | 102% | 107% | 115% | 104% | 116%
14 | COC(=O)[C@H]1CCCN1C[C@@H](O)CN1C(=O)/C(=C\c2cc(OC)c(OC)c(OC)c2)c2ccccc21 | 106% | 96.6% | 106% | 108% | 94.9% | 105% | 97.8% | 90.3% | 101% | 121% | 99.6% | 81.4% | 100% | 102% | 114% | 99.8% | 105% | 111% | 90.6% | 97.3%
15 | CN(C)CCCn1c2c(c3ncccc3c1=O)C(=O)c1ccccc1-2 | 54.8% | 54.1% | 44.1% | 51.9% | 11.6% | 70.9% | 34.4% | 42% | 52.2% | 20.4% | 39.3% | 24.7% | 61.9% | 63.6% | 57.3% | 42.3% | 50.7% | 21% | 72.8% | 48.6%

From PubChem BioAssay (NCI)
